Measurements: PubChem BioAssay (NCI)
Compounds without any hit were thinned out: in the full panel of roughly 79,000, 15% have a hit. Values without a mark were called inactive. Activity calls are given as the source filed them. Cut-off read from the data, not from the text of the source: active = growth inhibition above about 70%; inactive = the rest.

Columns and labels:
[1] = NCI Yeast Anticancer Drug Screen. Data for the rad50 strain (AID 155);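 note: 0% = growth of vehicle-only cultures of the same strain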; conditions: S. cerevisiae rad50 strain growth inhibition, active compounds read high
Procedure, shortened: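 Inhibition values express reduced yeast growth in compound-treated cultures relative to vehicle-treated controls.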

[2] = NCI Yeast Anticancer Drug Screen. Data for the mec2-1 strain (AID 157); conditions: S. cerevisiae mec2-1 strain, active compounds read high
Procedure, shortened: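 Mutant yeast (mec2-1) grown with compound; growth inhibition relative to vehicle control reported.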

[3] = NCI Yeast Anticancer Drug Screen. Data for the sgs1 mgt1 strain (AID 161);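 note: 0% = growth of cultures given vehicle only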; conditions: S. cerevisiae sgs1 mgt1 strain, active compounds read high
Procedure, shortened: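 Compounds are added to genetically altered yeast, and growth is compared with cultures given vehicle alone to give percent inhibition.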

[4] = NCI Yeast Anticancer Drug Screen. Data for the cln2 rad14 strain (AID 165);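 note: 0% = growth equal to vehicle treated cultures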; conditions: S. cerevisiae cln2 rad14 strain, active compounds read high
Procedure, shortened: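 Readout is yeast growth inhibition versus vehicle-treated controls, using a strain with cln2 and rad14 alterations exposed to compound.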

[5] = NCI Yeast Anticancer Drug Screen. Data for the bub3 strain (AID 167); conditions: S. cerevisiae bub3 mutant strain, active compounds read high
Procedure, shortened: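 Steps: expose the mutant yeast strain to compound; grow alongside vehicle-treated cultures; measure growth; express inhibition against the vehicle cultures.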

[6] = NCI Yeast Anticancer Drug Screen. Data for the mlh1 rad18 strain (AID 175); conditions: S. cerevisiae mlh1 rad18 strain growth inhibition, active compounds read high
Procedure, shortened: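 Genetically defined yeast (DNA repair-deficient) exposed to compounds; growth inhibition determined relative to vehicle.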

[7] = at 5.0 µM (retest, dose inferred, filed as 0.5)
[8] = at 50.0 µM (retest, dose inferred, filed as 5.0)

Structure (SMILES) | growth inhibition [1, 7] | growth inhibition [1, 8] | growth inhibition ([1]; at 50.0 µM) | growth inhibition [2, 7] | growth inhibition [2, 8] | growth inhibition ([2]; at 50.0 µM) | growth inhibition [3, 7] | growth inhibition [3, 8] | growth inhibition ([3]; at 50.0 µM) | growth inhibition [4, 7] | growth inhibition [4, 8] | growth inhibition ([4]; at 50.0 µM) | growth inhibition [5, 7] | growth inhibition [5, 8] | growth inhibition ([5]; at 50.0 µM) | growth inhibition [6, 7] | growth inhibition [6, 8] | growth inhibition ([6]; at 50.0 µM)
O=[N+]([O-])c1cc2ccc(O)cc2c2ccccc12 | -1% | 89% (active) | 93.5% (active) | -8% | 85% (active) | 94.2% (active) | 10% | 86% (active) | 96.3% (active) | -1% | 60% | 95.2% (active) | -3% | 86% (active) | 96.2% (active) | -7% | 91% (active) | 93.7% (active)
ClCc1ccc2oc3ccccc3c2c1 | -5% | 8% | 30% | 1% | 0% | 17.1% | -12% | -4% | 27.9% | -1% | -8% | 43.5% | 2% | -7% | -23.6% | -3% | 5% | 68.6%
CCCCCCCCCCCC(=O)N(CCCCCCCCC)CC(O)C(O)C(OC1OC(CO)C(O)C(O)C1O)C(O)CO (configuration not stated) | 0% | 97% (active) | 82.5% (active) | -2% | 95% (active) | 85% (active) | -36% | 96% (active) | 85.7% (active) | -17% | 91% (active) | 66.5% | 6% | 96% (active) | 86.3% (active) | 1% | 97% (active) | 62%
O=[N+]([O-])/C=C/c1cc2c(ccc3ccccc32)[nH]1 | 61% | 98% (active) | 82.7% (active) | 94% (active) | 95% (active) | 92.2% (active) | 88% (active) | 98% (active) | 94.5% (active) | 37% | 92% (active) | 93.3% (active) | 96% (active) | 98% (active) | 90.7% (active) | 87% (active) | 97% (active) | 89% (active)
Clc1ccccc1/C=C/c1nccc2ccccc12 | 15% | 98% (active) | 94.1% (active) | -1% | 99% (active) | 60.2% | 18% | 98% (active) | 72.3% (active) | 15% | 98% (active) | 15.1% | 64% | 99% (active) | 88.5% (active) | 1% | 98% (active) | 94.2% (active)
O=C1Nc2ccc([N+](=O)[O-])c3c([N+](=O)[O-])ccc1c23 | 4% | 82% (active) | 79% (active) | 11% | 81% (active) | 47.4% | 3% | 88% (active) | 57.5% | 0% | 39% | 69.8% | 2% | 70% (active) | 34.2% | 47% | 94% (active) | 90.7% (active)
CN(C)C1CCC2C3CC=C4CC(OC=O)CCC4(C)C3CCC21C (configuration not stated) | -1% | 48% | 71.2% (active) | 2% | 42% | 17.3% | 2% | 60% | 65.5% | 17% | 83% (active) | 76.4% (active) | 0% | 86% (active) | 48.8% | -11% | 52% | 45.7%
CCOC(=O)C1SC(=S)N(C)C1=O (configuration not stated) | 3% | 99% (active) | 99.2% (active) | -2% | 99% (active) | 99.5% (active) | 8% | 99% (active) | 99% (active) | -7% | 99% (active) | 99.1% (active) | -3% | 98% (active) | 99.4% (active) | 19% | 98% (active) | 99.4% (active)
O=C1C(=O)c2cc(Br)cc([N+](=O)[O-])c2-c2ccc(Br)cc21 | 68% | 96% (active) | 95.5% (active) | 52% | 96% (active) | 98.3% (active) | 83% (active) | 93% (active) | 97.1% (active) | 21% | 92% (active) | 96.6% (active) | 38% | 94% (active) | 98.3% (active) | 89% (active) | 97% (active) | 98.4% (active)
